Laboratory results reported in ChEMBL document CHEMBL4513216, “Probing the Open Global Health Chemical Diversity Library for Multistage-Active Starting Points for Next-Generation Antimalarials” (ACS Infect Dis, 2020).
The campaign covered roughly 69,000 compounds. About 8,600 (12%) showed an effect of 50% or more. This is one part of a sample in which strong results are shown more often than they occur.

System: Plasmodium berghei
Experiment: Screen against P. berghei liver stage (PbLuc), transformed with Luciferase, at 10uM
Type: functional, HepG2
Details: tested at 10 uM

Row | Structure (SMILES) | INHIBITION
1 | CCN(CCO)C[C@@H]1CN(C(=O)c2sc3ccccc3c2C)C[C@@H]1CO | 47.6%
2 | O=C1CC(c2ccc(F)c(F)c2)c2snc(C(=O)O)c2N1 (centres undefined) | 27.6%
3 | CCOc1ncccc1NC(=O)Nc1c(C)nn(C(C)C)c1C | 56.8%
4 | Cc1noc([C@H]2C[C@@H]3CCN(C(=O)N(C)C)C[C@H]3O2)n1 | 54.6%
5 | O=C(CCOc1ccccc1F)N1CCOCC1 | 48.2%
6 | COCCCNC(=O)c1c(-n2cnnn2)sc2c1CCC2 | 30.8%
7 | CC(C)n1nc2c(cc1=O)CN(c1ncnc3ccccc13)CC2 | 94.5%
8 | CC(c1ccon1)N(C)S(=O)(=O)NCc1ccccc1 (centres undefined) | 50.9%
9 | CC(C)C(=O)N1CCC12CCCN(C(=O)c1ccccc1)C2 (centres undefined) | 36.2%
10 | CNC(=O)N1CC[C@@H]2CN(Cc3cccc(OC)c3)S(=O)(=O)[C@@H]2CC1 | 63.8%
11 | O=C1CC(c2ccc(C(F)(F)F)cc2)c2snc(C(=O)O)c2N1 (centres undefined) | 42.4%
12 | Cc1ccccc1NCc1nc2n(n1)CCCCC2 | 34.2%
13 | N#Cc1ccc(N2CCC(NS(=O)(=O)c3cccs3)CC2)c(F)c1 | 20.9%
14 | COCc1cnc2n1CCN(C(=O)c1ocnc1C)C2C (centres undefined) | 20.5%
15 | C[C@@H]1CN(C(=O)c2ccc[nH]2)C[C@]12CCN(CCN1CCCC1)C2=O | 48.4%
16 | COCCCNC(=O)CN1CCC(c2ccccc2)C1 (centres undefined) | -4.99%
17 | O=C(NCCc1nnc2n1CCCCC2)N1CCC2(CCCC2)CC1 | -56.9%
18 | Cc1cc(C)nc(Nc2cccc(C3CCCN(C)C3)n2)n1 (centres undefined) | 28.4%
19 | CNS(=O)(=O)Cc1ccc(CNc2cncc(-n3cccn3)n2)cc1 | 44.2%
20 | CN1CCN([C@H]2COC[C@@H]3CN(Cc4cccnc4)C[C@@H]32)CC1 | 57.9%
21 | CN(C)S(=O)(=O)c1ccc(CNC(=O)c2cn3c(n2)CNCC3)cc1 | 39.9%
22 | O=c1[nH]c2cc3c(cc2cc1CN1CCCC1c1ccccn1)OCO3 (centres undefined) | 6.94%
23 | CC(=O)Nc1ccc2c(c1)C1(CCOCC1)C(=O)N2c1ccsc1 | 58.7%
24 | Cc1cnn(CC2CN(Cc3nc(C)c(C)o3)CCO2)c1 (centres undefined) | 11.4%
25 | CN1C(Cn2cccn2)C[C@@H]2CN(Cc3cnn(C)c3)CC[C@@H]21 (some centres undefined) | -10.3%
26 | Cc1cccc(C2(CNC(=O)CCN3C(=O)CCC3=O)CCCC2)c1 | 36.4%

Row | Structure (SMILES) | INHIBITION
27 | COc1ccc(-c2nnc(C(C)N3CCOCC3)o2)cc1 (centres undefined) | 37.5%
28 | CCn1ccnc1CN1CCCC1Cn1cc(C)cn1 (centres undefined) | -53.5%
29 | O=C(c1ccc[nH]1)N1CCn2cc(Cn3cccn3)nc2C1 | 74.2%
30 | CCC(=O)N1CCC2(CC1)CC(N1CCOCC1)c1cc(C)ccc12 (centres undefined) | 61.8%
31 | COC1CCN(C(=O)Cc2csc(-c3ccc(F)cc3)n2)CC1 | -7.35%
32 | NC(=O)COc1ccc(CNCc2ccc(Cl)c(F)c2)cc1 | 0.426%
33 | NC(=O)C1CCN(c2nc3nccc(-c4ccccn4)c3c(=O)[nH]2)CC1 | 2.37%
34 | CN1C(=O)C2(CCN(c3ncccc3C(=O)O)CC2)c2ccccc21 | -20.6%
35 | O=C(Cc1ccc(F)cc1)N1CCN(CC(O)c2ccccc2)CC1 (centres undefined) | 29.7%
36 | CSc1cc2c(cc1NC(=O)NCCn1ccnc1)OCCO2 | 64.6%
37 | CCS(=O)(=O)Cc1nnnn1-c1ccccc1 | 61.1%
38 | CC1CCCN(CCCNC(=O)c2ccc(N(C)S(C)(=O)=O)cc2Cl)C1 (centres undefined) | 53.7%
39 | Cc1nc(CNc2nc3c(s2)c(C)nn3C)cs1 | 40.8%
40 | O=C(c1cnc2ccccc2c1)N1CCCC(O)(CN2CCCC2)C1 (centres undefined) | 16.2%
41 | COc1ccc(CNC(=O)Nc2cccnc2N2CCCC2)cc1OC | 31.2%
42 | c1ccc(CN2CCN(Cc3cscn3)CC2)cc1 | 19.4%
43 | CCN(CC)C(=O)c1cnc(Sc2nccn2C)c(Cl)c1 | 48%
44 | CCCS(=O)(=O)N1CCOC2(COCCN(C(C)=O)C2)C1 (centres undefined) | 60%
45 | COCCN(C)C[C@@H]1CN(C(=O)c2ccc(OC)c(F)c2)C[C@@H]1CO | 0.29%
46 | CCN1CC2(CCN(C(=O)C(C)Oc3ccc(F)cc3F)CC2)OC1=O (centres undefined) | 52.5%
47 | CCNC(=O)[C@@H]1C[C@H](NC(=O)c2cc(CC)n[nH]2)CN1Cc1ccsc1 | -20.5%
48 | COCCC(=O)N1CCC(c2cc3ncc(C)nc3[nH]2)CC1 | 15.9%
49 | COc1nccc(N2CC[C@@H](N3CCN(C)CC3)[C@H](O)C2)c1C#N | -3.77%
50 | COc1ccc2c(c1)NC(=O)C2OC(=O)CC(C)(C)C (centres undefined) | 44%
51 | COc1ccccc1CNC(=O)c1[nH]ncc1Cl | 46.6%
52 | CC(C)N(Cc1ccccn1)C(=O)CN(C)C(=O)c1cccs1 | 12.3%

Row | Structure (SMILES) | INHIBITION
53 | COCCN1CCC(CNC(=O)C2(c3ccccc3)CCOCC2)C1 (centres undefined) | 5.9%
54 | Cc1csc(CCNC(=O)NC(C)Cn2cccn2)n1 (centres undefined) | -7.31%
55 | CC(=O)NCC1CCC2(CCN(c3ncnc4oc(C)nc34)CC2)O1 (centres undefined) | 34.9%
56 | COc1ccc(C(=O)NC2CC2)c(OC2CCN(CCCSC)CC2)c1 | 60.3%
57 | CCc1noc(CCC(=O)N[C@@H]2CC[C@@H](n3ccnc3)[C@@H]2O)n1 | 8.72%
58 | Cc1ncsc1CN1C[C@@H]2COC[C@]2(CNC(=O)c2ccco2)C1 | 14.8%
59 | COCc1nc(N(C)C)ncc1C(=O)NC(C)C | -1.58%
60 | CCc1nccn1CCC(=O)N1CCN(c2ccccc2C)CC1C (centres undefined) | 66.7%
61 | COCCN1CCC12CCN(C(=O)c1ccc3[nH]ccc3c1)C2 (centres undefined) | 27.6%
62 | CCn1cnnc1C1CCN(C(=O)c2cc(OC)ccc2OC)CC1 | 23.7%
63 | Cc1cccnc1CN1CCN(c2noc(-c3ccccc3)n2)CC1 | -13.2%
64 | CC(=O)N1Cc2cnc(C(C)(C)C)nc2C1 | 19.8%
65 | COCCO[C@H]1CCN(c2ccc(C)nn2)[C@H]1Cc1cnn(C)c1 | 13.7%
66 | CCn1ccnc1CN1CCC(N(Cc2ncc(C)o2)C(C)=O)C1 (centres undefined) | 48.2%
67 | O=C(c1scc2c1OCCO2)N1CCOC(CCc2ccccc2)C1 (centres undefined) | 75%
68 | Cc1csc2ncnc(N3CCC(Cn4cc(C(C)(C)O)nn4)CC3)c12 | 84.2%
69 | O=C(CN1CCC(c2ccccc2)C1)NCC(F)(F)F (centres undefined) | 37.8%
70 | COCC(NC(=O)c1ccc[nH]1)c1cccc(C(F)(F)F)c1 (centres undefined) | 51.3%
71 | CCc1[nH]ncc1C(=O)N1CCOC(c2nc(C)n[nH]2)C1 (centres undefined) | 25.6%
72 | CCCN1CCC(NC(=O)NCCc2nc(CC)c(C)s2)CC1 | 26.8%
73 | NC(=O)c1ccc(NC(=O)N2CCN(c3cccs3)CC2)c(F)c1 | 44.3%
74 | O=C(c1ccc(Cl)cc1)N1CCC(N2CCCCC2=O)CC1 | 27.5%
75 | COc1cccc(CN(C)S(=O)(=O)N2CCOCC2)c1 | 34.7%
76 | CC(O)CNc1c(NCc2ccco2)c(=O)c1=O (centres undefined) | 18.2%
77 | CCC(CNC1CCN(C(C)=O)CC1)Oc1ccccc1Cl (centres undefined) | 42%
78 | Cc1cnn(CCNCc2csc(-c3ccccc3)n2)c1 | 34.75%

Row | Structure (SMILES) | INHIBITION
79 | CCN1C(=O)CCC12CCC(NC(=O)c1cc(C)on1)CC2 (centres undefined) | -45.5%
80 | CN1CCN(Cc2nnc(C3CCN(C(CO)CO)CC3)n2C)CC1 | 62.9%
81 | NC(=O)CN(C(=O)C1Cc2cc(Cl)ccc2O1)C1CCCC1 (centres undefined) | 6.83%
82 | COC(=O)c1ccoc1CN(C)Cc1cc(OC)c(OC)cc1C | 7.43%
83 | Cc1c(C(=O)N2CCN(C)CC2)n(C)c2ccc(Cl)cc12 | 20.9%
84 | CCn1nc(C(C)C)cc1C(=O)NCc1nc2ccc(OC)cc2[nH]1 | 37.6%
85 | CC(Cn1ccnc1)NC(=O)NCc1ccccn1 (centres undefined) | 15.34%
86 | COc1ccc(C[C@H]2CN(C(=O)c3cscn3)CC[C@@H]2OC)cc1 | 22.3%
87 | CCOC(=O)CCNC(=O)c1nc(OCC)ccc1Cl | 6.285%
88 | CCC(O)CN1CCN(C(=O)c2cccn2Cc2cccnc2)CC1 (centres undefined) | 7.12%
89 | Cc1cc(C(=O)Nc2ccn(CCCN3CCCC3)n2)c(C)o1 | 18.2%
90 | Cc1cccc(NC(=O)c2ccc(OCc3nnnn3C)cc2)n1 | -83.3%
91 | Cc1cnc(C)c(Oc2ccc(Cl)c(CN3CCCC3)c2Cl)n1 | 90.3%
92 | CS(=O)(=O)N[C@@H]1CN(C(=O)c2ccccn2)C[C@@H]2CCCO[C@@H]21 | 34.6%
93 | COc1ccccc1C(=O)N1Cc2cc(C)ccc2OCC1CN(C)C (centres undefined) | 60.3%
94 | CN(C)CCN(C)c1nc(CCc2ccccc2)nc2c1cnn2C | -13.4%
95 | Cc1nc(C2CCCN(C(=O)c3ccc(OCC4CC4)nc3)C2)no1 (centres undefined) | 8.64%
96 | Cc1cn2c(n1)CCC(NC(=O)c1cc(C3CC3)[nH]n1)C2 (centres undefined) | -1.14%
97 | CNC(=O)[C@@H]1[C@H]2CN(Cc3ccccn3)CCN2C[C@H]1c1ccccc1 | 8.61%
98 | CCc1cc(CN(C)C(=O)c2cnn[nH]2)on1 | -47.9%
99 | Cc1cnc(N2CCCC(c3ccccc3)C2)nc1-c1ncnn1C (centres undefined) | 39.3%
100 | COCCNC(=O)c1ccc(C)c(-n2cccc2)c1 | -15%
101 | CCNc1c(NC(=O)C(C)(C)C)c(=O)oc2ccccc12 | -3.83%
102 | Cc1ccccc1CC1(C(=O)O)CCCN(c2ncnc3[nH]ccc23)C1 (centres undefined) | 25.5%
103 | COCCC(=O)N1CCC2(COCc3cnc(NCC4CC4)nc32)C1 (centres undefined) | 61.5%
104 | O=C(CCO)N1CC[C@@H]2CN(C(=O)c3ccco3)CCO[C@@H]2C1 | 80%
